Experimental findings from PubChem BioAssay (NCI) are described below.

Among the test systems are SR leukemia; RPMI-8226 leukemia; OVCAR-8 ovarian; OVCAR-5 ovarian; OVCAR-4 ovarian; SK-OV-3 ovarian; IGROV1 ovarian; OVCAR-3 ovarian; HS 578T breast; NCI/ADR-RES ovarian.
Common to all, as to assay: NCI-60 one-dose screen, 48 h (100 = growth as untreated, 0 = no growth, -100 = all killed)
Settings in all cases: 10 µM unless noted

This is part of a sample that, as a whole, favours compounds with a hit. Of some 83,000 tested, about 20% had one in any assay.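 96-well plates, one dose, 48 hours. Percent growth reported; active if below 10.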 Values without a mark were called inactive. The source made the active and inactive calls.

As for `Oc1ccc(-c2nc3ccc4[nH]ncc4c3c3c2CCCC3)c(F)c1`, the growth in the experiment with SR leukemia is -1.33% (active); in the experiment on RPMI-8226 leukemia, 33.2%; with OVCAR-8 ovarian, 38%; with OVCAR-5 ovarian, 59.7%; in the experiment on OVCAR-4 ovarian, 51.3%; in the experiment with SK-OV-3 ovarian, -6.45% (active). The growth in the experiment on IGROV1 ovarian was 22.9%; with OVCAR-3 ovarian it was 46.6%; with HS 578T breast it was 14.8%; in the experiment on NCI/ADR-RES ovarian it was 52%.

Take `c1cc(OCCN2CCCC2)ccc1CNc1ccc2nc(CCC3CCCCC3)[nH]c2c1`: the growth with SR leukemia is 7.84% (active); in the experiment on RPMI-8226 leukemia, -8.82% (active); in the experiment on OVCAR-8 ovarian, 43%; with OVCAR-5 ovarian it was 67.5%; in the experiment on OVCAR-4 ovarian it was 56.7%; with SK-OV-3 ovarian, 99.3%. Further, the growth in the experiment on IGROV1 ovarian was 46.3%; in the experiment with OVCAR-3 ovarian, 49.6%; in the experiment with NCI/ADR-RES ovarian, 85%.

On to `COc1cc(/C=C/C(=O)c2cc(OC)c(OC)c(OC)c2)ccc1Oc1nc2c(c(=O)n(C)c(=O)n2C)n1C`, for which the growth with SR leukemia was 8.62% (active); with RPMI-8226 leukemia, 6.12% (active); in the experiment on OVCAR-8 ovarian, 10.7%; with OVCAR-5 ovarian, 5.82% (active); in the experiment on OVCAR-4 ovarian it was 19.1%; with SK-OV-3 ovarian, 30.3%. For the same molecule, the growth in the experiment on IGROV1 ovarian is -8.8% (active); with OVCAR-3 ovarian it was -48.4% (active); in the experiment with NCI/ADR-RES ovarian it was 0.709% (active).

Consider `C#Cc1cccc(Nc2ncnc3cc(NC(=O)CCl)ccc23)c1`, for which the growth with SR leukemia is -37.5% (active); in the experiment with RPMI-8226 leukemia, -43.7% (active); with OVCAR-8 ovarian it was -11.7% (active); in the experiment on OVCAR-5 ovarian, -91% (active); with OVCAR-4 ovarian it was -60.1% (active); with SK-OV-3 ovarian it was -0.177% (active). Also, the growth with IGROV1 ovarian was -56.6% (active); in the experiment on OVCAR-3 ovarian it was -88.7% (active); in the experiment on NCI/ADR-RES ovarian it was -28.6% (active).

`Cc1cc(=O)n(C(=S)Nc2ccc(Cl)cc2)c2cc(O)ccc12`: the growth with SR leukemia was 108%; with RPMI-8226 leukemia, 113%; in the experiment with OVCAR-8 ovarian, 101%; in the experiment with OVCAR-5 ovarian, 101%; in the experiment on OVCAR-4 ovarian it was 92.5%; with SK-OV-3 ovarian it was 79.1%. Besides, the growth with IGROV1 ovarian was 102%; in the experiment on OVCAR-3 ovarian it was 100%; in the experiment with NCI/ADR-RES ovarian, 103%.

In the case of `Cc1cc(NCCCNc2ccnc3cc(Cl)ccc23)nc(Nc2ccc(C(=O)N3CCCCC3)cc2)n1`, the growth is -31.8% (active) in the experiment on SR leukemia; -11.1% (active) in the experiment on RPMI-8226 leukemia; 25.4% in the experiment with OVCAR-8 ovarian; 71.6% with OVCAR-5 ovarian; 39.5% in the experiment with OVCAR-4 ovarian; 96.8% in the experiment on SK-OV-3 ovarian. In addition, the growth with IGROV1 ovarian was 46.3%; in the experiment on OVCAR-3 ovarian, 18.8%; in the experiment on NCI/ADR-RES ovarian it was 75.6%.

Take `Cc1ccc2c(c1)nc(C)n2-c1ncnc2c1CC(C)c1cc(O)ccc1N2C` (stereo not drawn): the growth was 6.97% (active) with SR leukemia; 30.3% in the experiment on RPMI-8226 leukemia; 40.6% in the experiment on OVCAR-8 ovarian; 89% with OVCAR-5 ovarian; 67.5% in the experiment with OVCAR-4 ovarian; 14.1% in the experiment on SK-OV-3 ovarian. Moreover, the growth was 51.4% in the experiment on IGROV1 ovarian, 14.6% with OVCAR-3 ovarian and 25.9% in the experiment with NCI/ADR-RES ovarian.

For the molecule `COc1cc(-c2nccc3[nH]c(-c4cccc5[nH]ccc45)nc23)cc(OC)c1OC`, the growth was 8.9% (active) with SR leukemia; -43.6% (active) in the experiment with RPMI-8226 leukemia; 18.2% in the experiment on OVCAR-8 ovarian; 73.8% in the experiment on OVCAR-5 ovarian; 47.5% in the experiment on OVCAR-4 ovarian; 15.1% with SK-OV-3 ovarian. The growth is 44.6% with IGROV1 ovarian, 16.7% in the experiment on OVCAR-3 ovarian, 38.4% in the experiment on HS 578T breast and 4.71% (active) in the experiment on NCI/ADR-RES ovarian.

As for `c1cc(OCCN2CCCCC2)ccc1CNc1ccc2nc(CCC3CCCCC3)[nH]c2c1`, the growth in the experiment on SR leukemia is 12.5%; with RPMI-8226 leukemia, -22.5% (active); in the experiment with OVCAR-8 ovarian it was 36.6%; with OVCAR-5 ovarian it was 60.2%; in the experiment on OVCAR-4 ovarian it was 49.5%; with SK-OV-3 ovarian, 86.1%. Moreover, the results for the growth with IGROV1 ovarian, in the experiment with OVCAR-3 ovarian and with NCI/ADR-RES ovarian were 42.3%, 48.4% and 63.8%, respectively.

In the case of `C=C(c1ccc(C(=O)O)c(F)c1)c1cc2c(cc1C)C(C)(C)CCC2(C)C`, the growth was 86.8% with SR leukemia; 43.1% with RPMI-8226 leukemia; 90.8% in the experiment with OVCAR-8 ovarian; 101% in the experiment with OVCAR-5 ovarian; 80.9% with OVCAR-4 ovarian; 84.8% in the experiment on SK-OV-3 ovarian. The results for the growth in the experiment on IGROV1 ovarian, in the experiment with OVCAR-3 ovarian and with NCI/ADR-RES ovarian were 98%, 90.8% and 79.5%, respectively.

As for `COc1cc(/C=C/C(=O)c2cccc(-n3cc(-c4ccc(Cl)cc4)[nH]c3=O)c2)ccc1O`, the growth is 33% in the experiment with SR leukemia; 5.06% (active) in the experiment with RPMI-8226 leukemia; 46.5% with OVCAR-8 ovarian; 91.4% with OVCAR-5 ovarian; 97.9% with SK-OV-3 ovarian; -10.6% (active) in the experiment with IGROV1 ovarian. Besides, the growth with OVCAR-3 ovarian was 3.36% (active); in the experiment with HS 578T breast, 76.5%; in the experiment with NCI/ADR-RES ovarian, 35.4%.

`Cc1ccc2cnc(N)c(C#Cc3cc(C(=O)Nc4ccc(CN5CCN(C)CC5)c(C(F)(F)F)c4)cnc3C)c2c1`: the growth in the experiment on SR leukemia was -36.1% (active); in the experiment on RPMI-8226 leukemia, -40.6% (active); in the experiment with OVCAR-8 ovarian, 48.4%; in the experiment on OVCAR-5 ovarian, -59.1% (active); with OVCAR-4 ovarian, 37.6%; in the experiment with SK-OV-3 ovarian, 50.5%. For the same molecule, the results for the growth in the experiment with IGROV1 ovarian, with OVCAR-3 ovarian and with NCI/ADR-RES ovarian were 11%, 32.4% and 22.8%, respectively.

`COc1cc(C[C@H]2COc3cc(O)cc(O)c3C2=O)ccc1O`: the growth in the experiment on SR leukemia is 19%; with RPMI-8226 leukemia, 18.2%; in the experiment on OVCAR-8 ovarian, 28.1%; with OVCAR-5 ovarian, 101%; in the experiment on SK-OV-3 ovarian, 29.2%; in the experiment with IGROV1 ovarian, 41.3%. Further, the growth with OVCAR-3 ovarian is 14.1%; in the experiment on HS 578T breast, 13.7%; in the experiment on NCI/ADR-RES ovarian it was 20.9%.

In the case of `COc1ccc2cc(C(=O)N3CCC([C@@H](C)C(=O)NCc4ccc5c(c4)OCO5)CC3)[nH]c2c1`, the growth in the experiment with SR leukemia is 62.6% [50 µM]; in the experiment on RPMI-8226 leukemia, 47.1% [50 µM]; in the experiment on OVCAR-8 ovarian it was 16.3% [50 µM]; with OVCAR-5 ovarian, 73.1% [50 µM]; in the experiment on SK-OV-3 ovarian, 1.39% [50 µM] (active); with IGROV1 ovarian, 41.6% [50 µM]. The growth in the experiment with OVCAR-3 ovarian is 8.71% [50 µM] (active); in the experiment on HS 578T breast, 22.9% [50 µM]; with NCI/ADR-RES ovarian it was 38.3% [50 µM].
